Test [1] concerns Wnt5a (protein binding on small-molecule microarray). In words: Wnt5a binders on small-molecule microarray, primary screen, biophysical, 635/667 nm fluorescence (AID 1142).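 Note: fluorescence read at 667 nm with signal to noise per printed feature.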 The settings on record: 635 nm fluorescence, higher = more signal.
Test [2] is described as follows: cell viability in Huh7 cells, primary screen, cytotoxicity control for HCV replication inhibitor project, CellTiter-Glo luminescence, basal, 48 h (AID 1143).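 Note: Huh7 hepatoma cells carrying a hepatitis C replication reporter with no stimulus; test concentration not given here.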 The note with it: Huh7 HCV replicon, higher = more signal, called active from +8 up or from −8 down. (In general: ATP-based viability assays read luminescence as a measure of living cells.)
The nature of test [3]: P. aeruginosa biofilm formation inhibitors, primary screen, PAO1 strain, BacTiter-Glo luminescence, LB-PBS (AID 1144). The note with it: 12 h, higher = more signal.
A short description of test [4]: CREB reporter modulators without forskolin, primary screen, cell-based, PC12, CRE-LacZ reporter, unstimulated (AID 1145). The settings on record: no forskolin, luminescence, 4.5 h, higher = more signal, called active from +8 up or from −8 down.
Test [5] in a line: CREB reporter modulators under forskolin, primary screen, cell-based, PC12, CRE-LacZ reporter, forskolin-stimulated (AID 1146).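 Note: PC12 cells with 6xCRE LacZ reporter stimulated by forskolin 10 µM; beta-galactosidase reporter signal reflecting CREB driven transcription.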 The settings on record: luminescence, 4.5 h, higher = more signal, called active from +8 up or from −8 down.
Test [6] addresses Streptavidin (Streptomyces avidinii) (UniProt P22629). In words: streptavidin binders on small-molecule microarray, primary screen, artefact control for SMM compound annotation, biophysical, 635/667 nm fluorescence (AID 1147).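 Note: signal reflects streptavidin binding to arrayed compounds as a control protein.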 The settings on record: streptavidin binding, higher = more signal.
The nature of test [7]: small-molecule binders of probe aInhba, primary screen, biochemical, small-molecule microarray, 635/667 nm fluorescence (AID 1148).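 Note: score merges 667nm spot fluorescence with signal-to-noise for antibody binding to printed compounds.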 The settings on record: higher = more signal.
Test [8] concerns the target Torsin-1A (Homo sapiens) (UniProt O14656). In words: torsin A binders from cell lysate, primary screen, small-molecule microarray, wild-type, 635/667 nm (AID 1149). The settings on record: COS7 hTOR1A-WT lysate, 635 nm fluorescence, higher = more signal.
Test [9] shares this target. The test can be described thus: small-molecule binders of mutant TOR1A in lysate, primary screen, cell lysate, small-molecule microarray, COS7 lysate, 635/667 nm fluorescence (AID 1150).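 Note: score pools 667 nm emission and signal to noise measuring lysate protein binding.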 The settings on record: COS7 hTOR1A mutant lysate, 635 nm fluorescence, higher = more signal.
The subject of test [10] is Sonic hedgehog protein (Shh). The test can be described thus: small-molecule binders of Shh protein, primary screen, biochemical, small-molecule microarray, 635/667 nm fluorescence (AID 1151).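 Note: Shh protein binding to compounds spotted on small-molecule microarray slides; score combines spot fluorescence intensity with signal-to-noise across triplicate slides.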 The settings on record: small-molecule microarray binding, 635 nm fluorescence; higher = more signal.
A short description of test [11]: E. coli DRC41 culture turbidity changes, primary screen, E. coli filamentation inducer project, strain DRC41, OD650, 48 h (AID 1152).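 Note: E. coli MC1000 strain DRC41 lacking acrAB efflux pump and sulA.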 The note with it: E. coli DRC41 (acrAB sulA), higher = more signal, called active from +8 up or from −8 down.
Test [12] can be described thus: small-molecule binders of probe aLefty1, primary screen, biochemical, small-molecule microarray, 635/667 nm fluorescence (AID 1153).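 Note: score merges spot fluorescence with signal-to-noise ratio from the scanned slide images.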 The settings on record: higher = more signal.
The nature of test [13]: PSAC antagonists in infected red cells, primary screen, cell-based, P. falciparum Indochina, OD700, 1 h (AID 1154). The note with it: P. falciparum Indochina infected RBC osmotic lysis, higher = more signal, called active from +8 up or from −8 down.
The nature of test [14]: PSAC antagonists in infected red cells, primary screen, cell-based, P. falciparum Indochina, OD700, 2 h (AID 1155).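 Note: lysis reports solute entry through the parasite surface anion channel PSAC; channel blockers reduce lysis of infected cells.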 The settings on record: P. falciparum Indochina infected erythrocytes, osmotic lysis OD700; higher = more signal, called active from +8 up or from −8 down.
Test [15] is described as follows: osmotic lysis modulators in infected erythrocytes, primary screen, PSAC antagonist project, cell-based, P. falciparum Indochina, OD700, 3 h (AID 1156). The settings on record: higher = more signal, called active from +8 up or from −8 down.
Test [16] can be described thus: PSAC antagonists in infected red cells, primary screen, cell-based, P. falciparum Indochina, OD700, 18 h (AID 1157). The settings on record: P. falciparum Indochina infected erythrocytes, osmotic lysis OD700, 18 h; higher = more signal, called active from +8 up or from −8 down.
A short description of test [17]: modulators of S6 phosphorylation in cells, primary screen, cell-based, A549, cytoblot, luminescence, serum-stimulated (AID 1158).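 Note: serum-stimulated A549 lung adenocarcinoma cells; signal is phosphorylated S6 detected by cytoblot immunostaining with HRP secondary.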 The note with it: A549 phospho-S6 cytoblot, 5 h, higher = more signal.
Test [18] concerns the target NADPH oxidase 2 (Homo sapiens) (UniProt P04839). In words: NOX2-dependent H2O2 signal modulators, primary screen, NOX inhibitor project, cell-based, HEK293-NOX2, PMA-stimulated, Amplex Red fluorescence (AID 1159). Note: test concentration not given here. The note with it: 45 min, higher = more signal, called active from +8 up or from −8 down.
In test [19] the target is NADPH oxidase 4 (Homo sapiens) (UniProt Q9NPH5). The test can be described thus: NOX4-dependent H2O2 signal modulators, primary screen, NOX inhibitor project, cell-based, HEK293-NOX4, tetracycline-induced, Amplex Red fluorescence (AID 1160). The settings on record: 45 min, higher = more signal, called active from +8 up or from −8 down.
Test [20] concerns the target NADPH oxidase 5 (Homo sapiens) (UniProt Q96PH1). In words: NOX5-dependent H2O2 signal modulators, primary screen, NOX inhibitor project, cell-based, HEK293-NOX5, Amplex Red fluorescence (AID 1161). The note with it: HEK293-NOX5, ionomycin, 45 min, higher = more signal.

Calls of active or inactive are those of the source. Unless noted, the rule behind the calls is not given here.

Chain of NADPH oxidase 2 (Homo sapiens) (P04839 whole entry, looked up): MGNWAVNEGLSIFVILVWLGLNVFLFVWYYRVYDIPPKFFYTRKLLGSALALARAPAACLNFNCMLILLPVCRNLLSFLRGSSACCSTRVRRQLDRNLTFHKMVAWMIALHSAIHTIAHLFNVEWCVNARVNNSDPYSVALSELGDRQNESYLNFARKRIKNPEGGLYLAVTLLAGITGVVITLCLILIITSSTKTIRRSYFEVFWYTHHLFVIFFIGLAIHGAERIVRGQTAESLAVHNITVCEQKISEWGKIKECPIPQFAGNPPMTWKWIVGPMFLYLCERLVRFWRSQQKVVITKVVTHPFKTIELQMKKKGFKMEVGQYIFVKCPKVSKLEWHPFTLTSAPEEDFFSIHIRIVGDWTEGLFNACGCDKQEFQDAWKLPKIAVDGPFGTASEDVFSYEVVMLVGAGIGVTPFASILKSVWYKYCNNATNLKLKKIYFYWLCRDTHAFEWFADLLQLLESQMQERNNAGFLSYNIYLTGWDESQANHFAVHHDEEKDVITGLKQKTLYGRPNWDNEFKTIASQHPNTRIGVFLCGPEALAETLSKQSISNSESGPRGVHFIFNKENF
Chain of Streptavidin (Streptomyces avidinii) (P22629 whole entry, looked up): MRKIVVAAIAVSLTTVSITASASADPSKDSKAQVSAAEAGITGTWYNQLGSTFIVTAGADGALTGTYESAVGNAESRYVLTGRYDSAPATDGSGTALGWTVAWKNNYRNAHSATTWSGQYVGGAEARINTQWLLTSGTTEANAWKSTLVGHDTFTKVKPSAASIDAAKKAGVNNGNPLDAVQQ
Chain of NADPH oxidase 4 (Homo sapiens) (Q9NPH5 whole entry, looked up): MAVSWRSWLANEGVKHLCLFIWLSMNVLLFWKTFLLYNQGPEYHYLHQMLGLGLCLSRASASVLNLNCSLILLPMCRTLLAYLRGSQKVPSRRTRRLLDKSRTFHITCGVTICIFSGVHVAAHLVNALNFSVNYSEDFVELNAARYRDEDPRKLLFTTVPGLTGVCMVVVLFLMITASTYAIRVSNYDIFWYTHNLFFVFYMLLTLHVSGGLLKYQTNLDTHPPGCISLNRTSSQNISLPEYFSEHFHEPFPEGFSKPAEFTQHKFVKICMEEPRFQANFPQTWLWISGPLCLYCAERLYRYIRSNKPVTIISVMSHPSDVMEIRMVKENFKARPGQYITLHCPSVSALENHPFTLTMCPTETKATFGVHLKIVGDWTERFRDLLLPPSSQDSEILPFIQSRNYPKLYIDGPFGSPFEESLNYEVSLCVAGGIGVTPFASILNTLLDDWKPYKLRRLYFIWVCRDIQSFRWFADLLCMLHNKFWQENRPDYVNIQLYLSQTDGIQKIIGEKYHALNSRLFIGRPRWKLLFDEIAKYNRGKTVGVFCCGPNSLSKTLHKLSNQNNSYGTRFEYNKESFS
Chain of Torsin-1A (Homo sapiens) (O14656 whole entry, looked up): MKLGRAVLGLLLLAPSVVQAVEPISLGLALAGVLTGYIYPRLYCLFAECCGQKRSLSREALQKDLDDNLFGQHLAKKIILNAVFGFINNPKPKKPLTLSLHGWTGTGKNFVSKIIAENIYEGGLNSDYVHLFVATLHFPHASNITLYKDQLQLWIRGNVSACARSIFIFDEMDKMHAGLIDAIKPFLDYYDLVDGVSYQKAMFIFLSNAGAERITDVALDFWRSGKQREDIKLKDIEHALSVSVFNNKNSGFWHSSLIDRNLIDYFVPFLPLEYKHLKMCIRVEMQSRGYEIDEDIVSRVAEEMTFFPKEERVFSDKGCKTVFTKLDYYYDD
Chain of NADPH oxidase 5 (Homo sapiens) (Q96PH1 whole entry, looked up): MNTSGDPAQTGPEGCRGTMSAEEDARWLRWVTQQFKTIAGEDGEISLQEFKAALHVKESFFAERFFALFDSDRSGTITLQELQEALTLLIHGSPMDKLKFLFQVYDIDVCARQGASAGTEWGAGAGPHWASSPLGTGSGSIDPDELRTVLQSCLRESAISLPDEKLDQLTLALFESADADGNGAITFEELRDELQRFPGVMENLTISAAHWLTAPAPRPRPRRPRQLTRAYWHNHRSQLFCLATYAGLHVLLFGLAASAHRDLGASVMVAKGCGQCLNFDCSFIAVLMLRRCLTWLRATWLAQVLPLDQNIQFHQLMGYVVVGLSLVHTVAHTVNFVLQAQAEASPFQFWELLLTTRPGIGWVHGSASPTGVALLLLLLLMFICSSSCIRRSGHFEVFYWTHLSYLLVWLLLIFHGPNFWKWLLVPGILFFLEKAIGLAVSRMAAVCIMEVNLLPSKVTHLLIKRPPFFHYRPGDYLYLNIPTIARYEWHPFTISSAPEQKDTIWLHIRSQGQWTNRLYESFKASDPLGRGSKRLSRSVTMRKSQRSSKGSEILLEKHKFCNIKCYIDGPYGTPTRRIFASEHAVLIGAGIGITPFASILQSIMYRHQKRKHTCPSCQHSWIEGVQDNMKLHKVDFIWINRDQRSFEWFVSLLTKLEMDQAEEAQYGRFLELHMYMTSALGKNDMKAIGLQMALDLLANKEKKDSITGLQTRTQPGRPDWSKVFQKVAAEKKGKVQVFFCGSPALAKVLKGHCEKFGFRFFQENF

Turning to `[N-]=[N+]=NCc1ccccc1[C@@H]1OC(c2ccc(OCCCO)cc2)=N[C@]1(Cc1ccccc1N=[N+]=[N-])C(=O)O`, the composite z-score is 1.04 in test [1]; 0.488 in test [6]; 0.587 in test [7]; 0.177 with Torsin-1A (Homo sapiens) [8]; 0.585 with Torsin-1A (Homo sapiens) [9]; -0.379 in test [10]. The compound also showed a composite z-score in [12] of 0.865. Further, the z-score in [2] was -2.25 (inactive); in [3], -1.09 (inactive); in [4] it was 0.526 (inactive); in test [5], -0.638 (inactive); in test [11] it was 0.0786 (inactive); in test [13], 22.9 (active). Further, the z-score was 6.73 (inactive) in test [14]; 3.2 (inactive) in test [15]; 0.982 (inactive) in test [16]; 0.0708 in [17]; -1.51 (inactive) in test [18]; -0.241 (inactive) in [19]. The same compound yielded a z-score in test [20] of 0.58.

In the case of `COc1cc(CO)cc(I)c1O[C@H]1C=C(C(=O)NCCO)C[C@@H](NC2CCCCCC2)[C@@H]1O`, the composite z-score was 0.29 in test [1]; -0.0211 in test [6]; -0.0115 in [7]; 0.0076 in the test with Torsin-1A (Homo sapiens) [8]; 0.243 in the test with Torsin-1A (Homo sapiens) [9]; 1.3 in test [10]. This compound registered a composite z-score in [12] of 0.0313. For the same compound, the z-score was -1.65 (inactive) in [2]; 0.0741 (inactive) in test [3]; 5.46 (inactive) in test [4]; 0.0453 (inactive) in test [5]; 0.818 (inactive) in test [11]; 10.1 (active) in test [13]. For the same compound, the z-score in test [14] was 1.55 (inactive); in [15] it was 3.68 (inactive); in test [16] it was 1.09 (inactive); in [17], 0.565; in test [18], 0.287 (inactive); in test [19] it was -0.789 (inactive). The same compound yielded a z-score in test [20] of -0.579.

As to `CC(C)C(=C=CC[C@H](O)c1ccccc1OCCO)C[C@H](O)COCc1ccccc1`, the composite z-score in test [1] was -0.042; in [6] it was -0.266; in [7] it was -0.101; in the test with Torsin-1A (Homo sapiens) [8] it was -0.0509; with Torsin-1A (Homo sapiens) [9] it was 1.12; in [10], 0.0553. The compound also returned a composite z-score in [12] of -0.174. In addition, the z-score is -2.03 (inactive) in test [2]; 0.297 (inactive) in test [3]; 16 (active) in test [4]; -0.0014 (inactive) in [5]; -0.188 (inactive) in test [11]; 13.2 (active) in test [13]. In addition, the z-score was 2.13 (inactive) in [14]; 1.54 (inactive) in [15]; 1.21 (inactive) in test [16]; -0.181 in test [17]; -1.34 (inactive) in test [18]; -1.44 (inactive) in test [19]. In test [20], this compound came in with a z-score of -2.38.

On to `OCCCC1=CC(c2ccc(CN3CCCC3)cc2)N(Cc2cccc(OC(F)(F)F)c2)CC1` (stereo not given), for which the composite z-score was -0.131 in [1]; -0.69 in test [6]; -0.0791 in test [7]; 0.265 in the test with Torsin-1A (Homo sapiens) [8]; -0.165 with Torsin-1A (Homo sapiens) [9]; 0.365 in test [10]. The compound further showed a composite z-score in test [12] of 0.286. Moreover, the z-score in test [2] is -9.01 (active); in test [3], 0.697 (inactive); in test [4], -0.0884 (inactive); in [5], 0.593 (inactive); in test [11], -2.64 (inactive); in test [13], 3.61 (inactive). In addition, the z-score in [14] was 0.935 (inactive); in test [15], 0.524 (inactive); in test [16], 0.749 (inactive); in test [17], -0.791; in [18], -5.61 (inactive); in [19], -2.06 (inactive). In test [20], this compound had a z-score of -2.16.
